According to PubChem BioAssay AID2283336 (EPA ToxCast):
Results filed as inconclusive are left out. Active and inactive are the calls of the source. How the source made its calls: active means hit-call score of the fitted dose curve at least 0.9, where 1 is the maximum; inconclusive means response in the unintended direction; inactive means score below 0.9.

Molecular target: Kcnn1 (gene 54261) (UniProt P70606)
Assay: NVS_IC_rKCaCh: NovaScreen (NVS) Ion Channel Assay for Potassium Channel, Ca2+ Act., VI (KCaCh)
How it was run: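 Radioligand binding to rat forebrain membranes, cell-free, read 1 hour after dosing by filter-based scintillation counting. Compounds first run in duplicate at 25 uM, actives then in concentration series; loss of signal vs DMSO indicates displacement.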

Chain of Kcnn1 (gene 54261) (P70606 whole entry, looked up): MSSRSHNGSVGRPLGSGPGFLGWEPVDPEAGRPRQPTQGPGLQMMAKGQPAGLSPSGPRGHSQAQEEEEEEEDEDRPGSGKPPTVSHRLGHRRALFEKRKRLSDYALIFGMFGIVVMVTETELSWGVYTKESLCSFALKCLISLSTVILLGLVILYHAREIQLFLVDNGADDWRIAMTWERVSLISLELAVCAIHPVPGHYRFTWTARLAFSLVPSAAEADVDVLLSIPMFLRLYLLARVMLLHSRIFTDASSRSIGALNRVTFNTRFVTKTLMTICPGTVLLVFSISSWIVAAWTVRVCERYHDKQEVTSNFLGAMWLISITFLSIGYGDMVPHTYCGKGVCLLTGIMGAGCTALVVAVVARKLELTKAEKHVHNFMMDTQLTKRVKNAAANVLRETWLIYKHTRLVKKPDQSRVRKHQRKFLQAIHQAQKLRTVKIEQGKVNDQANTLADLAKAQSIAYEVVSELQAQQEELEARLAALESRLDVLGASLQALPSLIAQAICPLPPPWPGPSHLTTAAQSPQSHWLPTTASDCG

With `CN(C)c1ccc(C(=C2C=CC(=[N+](C)C)C=C2)c2ccc(N(C)C)cc2)cc1` the AC50 was 16.5 µM (active).
